The nature of assay [1]: qHTS assay for small molecule agonists of the p53 signaling pathway (AID 651631; calls by dose curve; also: nearly all actives have a fitted effect of over 15% in size; also: potency is read from the fitted curve at half-maximal effect). The essentials:
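Read-out is beta-lactamase FRET fluorescence measured 2 h after substrate addition at room temperature, in HCT-116 cells with a p53 response element-driven reporter exposed to compounds for 16 h at 37 °C.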
(Quantitative high-throughput screening tests each substance at several concentrations.)

A short description of assay [2]: qHTS assay for small molecules that induce genotoxicity in human embryonic kidney cells expressing luciferase-tagged ATAD5 (AID 651632). Also: nearly all actives have a fitted effect of over 15% in size. The essentials:
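Luminescence read-out: after 16 hr compound exposure at 37C, ATAD5-luciferase HEK293T cells received Amplite, 30 min RT, then CCD imaging. A rise in signal marks genotoxic stress.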

The nature of assay [3]: qHTS assay for small molecules that induce genotoxicity in human embryonic kidney cells expressing luciferase-tagged ATAD5 - cell viability (AID 651634; calls by dose curve; also: nearly all actives have a fitted effect of over 25% in size). The essentials: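 HEK293T ATAD5-luc cells, 2,000/well; compound 15.5 hr, 37C/5% CO2; CellTiter-Fluor 30 min, 37C; fluorescence read.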
Assay [4] is described as follows: qHTS assay for small molecule disruptors of the mitochondrial membrane potential - cell viability (AID 720634; calls by dose curve;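 also: human HepG2 liver cancer cells; series mostly up to about 83 µM; nearly all actives have a fitted effect of over 20% in size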). The essentials:
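Luminescence from CellTiter-Glo (ATP content) gave viability in HepG2 cells, read in the same wells as the MMP dye assay after 1 hr compound exposure at 37 C.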

Assay [5] can be described thus: qHTS assay for small molecule disruptors of the mitochondrial membrane potential (AID 720635). Also: potency is read from the fitted curve at half-maximal effect. The essentials: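 HepG2 cells exposed to compound 1 hr at 37C, then Mito-MPS dye 30 min. Ratio read of aggregate (540/590 nm) versus monomer (490/535 nm) fluorescence.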
The nature of assay [6]: qHTS assay to test for compound auto fluorescence at 590 nm (red) in HepG2 cells (AID 720674). The essentials:
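Fluorescence at 590 nm emission following 540 nm excitation was recorded from HepG2 wells one hour after compound transfer, with DMSO-only wells as vehicle and Rose Bengal sodium equivalency as the scale.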

Assay [7] is described as follows: qHTS assay to test for compound auto fluorescence at 535 nm (green) in HepG2 cells (AID 720675).
Assay [8] can be described thus: qHTS assay to test for compound auto fluorescence at 590 nm (red) in HEK293 cells (AID 720679). The essentials: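 Each well held 2,000 HEK293 cells in medium containing 10% dialyzed FBS. Following 4-5 hr attachment at 37C, 23 nL test compound or DMSO was added; plates sat overnight, and red fluorescence (540/590nm) was recorded.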
Assay [9] is described as follows: qHTS assay to test for compound auto fluorescence at 460 nm (blue) in HEK293 cells (AID 720678). The essentials:
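Cells were seeded and left to adhere for 4-5 hr at 37C. Compounds were then pin-transferred. After an overnight incubation at 37C under 5% CO2, intrinsic fluorescence at 405/460 nm was measured and referenced to triamterene.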

A short description of assay [10]: qHTS assay for small molecule agonists of the p53 signaling pathway - cell viability (AID 651633; calls by dose curve;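 also: p53RE-bla HCT reporter cells with a stable beta-lactamase p53 reporter; series mostly up to about 83 µM; nearly all actives have a fitted effect of over 30% in size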). The essentials: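 p53RE-bla cells were treated with compound for 16 hours at 37 C. Cytotoxicity was then measured as CellTiter-Glo luminescence after 30 min at room temperature.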

Values without a mark were called inactive. Results filed as inconclusive are left out. Active and inactive are the calls of the source. Unless noted, calls follow the shape of the dose curve; as a rule, active = well fitted curve in the direction sought with a large enough effect in the repeat runs; inconclusive = weak or mixed curves; inactive = no such curve, though single readings can be large; an effect the other way counts as inactive or inconclusive.
% is scaled to controls: 0 for no effect and ±100 for the full control effect.

`[O]=[Cd]`: the Potency result in [1], in assay [2], in assay [3], in assay [4] and in assay [5] was “inactive” in each case. For the same compound, the call in assay [6], in assay [7] and in assay [8] was inactive.

As to `O=C(N[C@H]1CN2CCC1CC2)c1cc2ccoc2cn1`, the Potency entry in assay [1], in [2] and in [4] was “inactive” each time. Further, the compound was called inactive in assay [6], in assay [7], in [9] and in [8].

For the compound `COP(N)(=S)Oc1ccccc1C(=O)OC(C)C` (stereo not drawn), the Potency result in assay [1], in [2], in assay [10] and in assay [4] was “inactive” in each case. Further, the compound was called inactive in assay [6], in assay [7], in [9] and in assay [8].

In the case of `CCN(Cc1ccc(Cl)nc1)/C(=C/[N+](=O)[O-])NC`, the Potency result in assay [1], in assay [2], in assay [3], in assay [4] and in assay [5] was “inactive” in each case. Further, the call in [9] and in [8] was inactive.

As for `CCCCOC(=O)c1ccccc1C(=O)O`, the Potency entry in assay [1], in assay [2], in [10] and in assay [4] was “inactive” in each case. Besides, the compound was classed as inactive in assay [6], in assay [7], in assay [9] and in assay [8].

Consider `COC(=O)C(c1ccccc1)C1CCCCN1` (stereo not drawn), for which the Potency result in [1], in [2], in assay [10], in assay [4] and in assay [5] was “inactive” throughout. For the same compound, the compound was called inactive in assay [7], in [9] and in assay [8].

Take `CN1C[C@@H](NS(=O)(=O)N(C)C)C[C@@H]2c3cccc4c3c(cn4C)C[C@H]21`: the Potency entry in assay [1], in assay [2], in [4] and in assay [5] was “inactive” each time. In addition, the compound was called inactive in assay [6], in [7], in [9] and in assay [8].

In the case of `CCCCN(CCCCO)N=O`, the Potency result in assay [1], in [2], in assay [10], in assay [4] and in assay [5] was “inactive” in each case. For the same compound, the outcome in [6], in [7], in assay [9] and in assay [8] was inactive.

On to `CC1=NNC(=O)N(/N=C/c2cccnc2)C1`, for which the Potency entry in assay [1], in assay [2], in [3], in assay [4] and in assay [5] was “inactive” throughout. Further, the compound was classed as inactive in assay [6], in assay [7] and in assay [9].

Turning to `O=C(CCN1CC1)OCC(CO)(COC(=O)CCN1CC1)COC(=O)CCN1CC1`, the Potency entry in assay [1], in [2], in assay [10] and in assay [4] was “inactive” each time. Further, the result in assay [6], in assay [7], in assay [9] and in [8] was inactive.

With `CCOC(=O)NC(=S)Nc1ccccc1NC(=S)NC(=O)OCC`, the Potency in assay [1] was 61.1 µM (active). The Potency result in assay [2], in assay [3] and in assay [4] was “inactive” throughout. The result in assay [6], in assay [7], in assay [9] and in [8] was inactive.

With `CCCCP(CCCC)CCCC`, the Potency result in [1], in assay [2], in assay [10] and in assay [4] was “inactive” each time. Moreover, the compound was classed as inactive in assay [6], in assay [7] and in [8].

For the compound `CCC1(c2ccccc2)C(=O)NC(=O)NC1=O`, the Potency entry in [1], in assay [2], in assay [10] and in assay [4] was “inactive” each time. For the same compound, the outcome in assay [6] was inactive.

As for `Nc1cnn(-c2ccccc2)c(=O)c1Cl`, the Potency result in assay [1], in [2], in assay [3], in assay [4] and in assay [5] was “inactive” in each case. The outcome in [6], in assay [7], in assay [9] and in assay [8] was inactive.

Take `OCCSCSCCO`: the Potency result in assay [1], in [2], in assay [3], in assay [4] and in assay [5] was “inactive” in each case. Moreover, the result in assay [6], in [7], in [9] and in assay [8] was inactive.

With `CC(C)CP(=S)(S)CC(C)C`, the Potency entry in assay [1], in [2], in [3] and in [4] was “inactive” each time. For the same compound, the result in assay [6], in [7] and in assay [8] was inactive.

Consider `O=[N+]([O-])c1ccc2c3c(cccc13)CC2`, for which the Potency entry in [1], in [2], in [3] and in [4] was “inactive” in each case. For the same compound, the Potency in assay [5] was 24.3 µM (active). For the same compound, the compound was called inactive in [7], in assay [9] and in assay [8].

Turning to `OC(c1ccccc1)(c1ccccc1)C1CCNCC1`, the Potency entry in assay [1], in assay [2], in assay [10], in assay [4] and in [5] was “inactive” in each case. Further, in [6], the fluorescence, relative to Rose Bengal was 0.0965% [at 18.6 µM]. Besides, in assay [9], the fluorescence, % of triamterene was -0.0368% [at 18.6 µM]. Besides, in assay [8], the fluorescence, % of fluorescent control was -0.0312% [at 18.6 µM].

With `NC(=O)c1cc([N+](=O)[O-])cc([N+](=O)[O-])c1`, the Potency entry in assay [1], in assay [2], in assay [4] and in [5] was “inactive” in each case. Moreover, the call in assay [6], in assay [7], in assay [9] and in [8] was inactive.

Consider `Cc1nnc2n1-c1sc(CCC(=O)N3CCOCC3)cc1C(c1ccccc1Cl)=NC2`, for which the Potency entry in assay [1], in assay [2], in [3] and in assay [4] was “inactive” each time. The compound was called inactive in [6], in assay [9] and in assay [8].

Regarding `ClCCOCOCCCl`, the Potency result in assay [1], in assay [2], in assay [3], in [4] and in assay [5] was “inactive” each time. The compound was classed as inactive in assay [6], in assay [9] and in assay [8].

For `COC(=O)c1c(C(F)F)nc(C(F)(F)F)c(C2=NCCS2)c1CC(C)C`, the Potency entry in assay [1], in [10] and in assay [3] was “inactive” in each case. Besides, the compound was classed as inactive in assay [6], in assay [7], in assay [9] and in [8].

Consider `COC(C)(C)C`, for which the Potency entry in assay [1], in assay [10], in assay [3], in [4] and in assay [5] was “inactive” each time. Moreover, in assay [7], the compound was classed as inactive.

On to `O=NN1CCN(N=O)CC1`, for which the Potency entry in assay [1] and in [4] was “inactive” each time. Further, the outcome in assay [6], in assay [7], in assay [9] and in [8] was inactive.

As to `O=S(=O)(O)C(F)(F)C(F)(F)C(F)(F)C(F)(F)C(F)(F)C(F)(F)F`, the Potency entry in assay [1] and in assay [4] was “inactive” throughout. Besides, the result in [6], in [7], in [9] and in assay [8] was inactive.

As to `N#Cc1c(Cl)cccc1Cl`, the Potency entry in assay [1], in [3] and in assay [4] was “inactive” in each case. The call in [6], in assay [9] and in [8] was inactive.

For the compound `CC(Cl)(Cl)[N+](=O)[O-]`, the Potency result in assay [1], in [10], in assay [3], in assay [4] and in assay [5] was “inactive” each time. Also, the compound was called inactive in assay [6], in [7], in assay [9] and in assay [8].

On to `C=CC1CC=CCC1` (stereo not drawn), for which the Potency entry in [1], in [10], in assay [3] and in assay [4] was “inactive” in each case. Moreover, the compound was called inactive in assay [6], in assay [7], in [9] and in assay [8].

Regarding `CCCCc1c(C)nc(NCC)[nH]c1=O`, the Potency entry in assay [1], in [3] and in [4] was “inactive” throughout. The call in assay [7] and in [8] was inactive.

On to `OC(Cn1cncn1)(c1ccc(F)cc1)c1ccccc1F` (stereo not drawn), for which the Potency entry in assay [1], in assay [10], in assay [3], in assay [4] and in assay [5] was “inactive” throughout. The result in assay [6], in assay [7], in [9] and in assay [8] was inactive.

In the case of `NC(=S)C(N)=S`, the Potency result in [1], in [10], in assay [3], in assay [4] and in assay [5] was “inactive” in each case. Moreover, the call in [6], in assay [9] and in assay [8] was inactive.

For the compound `CC(COc1ccc(Oc2ccccc2)cc1)Oc1ccccn1` (stereo not drawn), the Potency entry in assay [1], in [10] and in assay [3] was “inactive” each time. The result in assay [7] and in assay [9] was inactive.

The values above are taken from PubChem BioAssay (Tox21).
